# Assay results published in PubChem BioAssay (NCI).
# Compounds without any hit were thinned out: in the full panel of roughly 83,000, 20% have a hit.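 Assay: single dose, 48 h. Readout: percent growth (0 = no net growth; negative = cell death). Active: <10.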 A number with no mark means an inactive call. Active and inactive are the calls of the source.
# What was measured:
# Test in all cases: NCI-60 one-dose screen, 48 h (100 = growth as untreated, 0 = no growth, -100 = all killed)
# Conditions in all cases: 10 µM unless noted
# [1] = system: NCI-H23 lung
# [2] = system: NCI-H226 lung
# [3] = system: NCI-H322M lung
# [4] = system: HOP-62 NSCLC
# [5] = system: NCI-H460 lung
# [6] = system: HOP-92 NSCLC
# [7] = system: NCI-H522 lung
# [8] = system: A549/ATCC NSCLC
# [9] = system: 786-0 renal
# [10] = system: COLO 205 colon
Structure (SMILES),growth [1],growth [2],growth [3],growth [4],growth [5],growth [6],growth [7],growth [8],growth [9],growth [10]
Cc1ccc(-n2c(-c3ccccc3)c(-c3ccccc3)c3c(SCC(=O)n4[nH]c(N)cc4=O)ncnc32)cc1,90.8%,88.8%,101%,87.6%,103%,74.7%,79.6%,92.5%,96.6%,94.4%
COc1cc(/C=C/C(=O)c2cccc(-n3cc(-c4ccccc4)[nH]c3=O)c2)ccc1O,84.5%,105%,85.4%,129%,89.2%,45.3%,26.2%,66.7%,74%,100%
COc1cc(/C=C/C(=O)c2c(C)nc3ccccc3c2C)ccc1OCCCN1CCN(C(=O)c2ccco2)CC1,58.1%,63.2%,91.8%,91.5%,98.2%,70%,57.7%,79%,85.9%,99.1%
CN(C)CCNc1nc2ccccc2c2c1c1c(n2Cc2ccccc2)-c2ccccc2C1=O,-74.8% (active),-57.1% (active),-79.5% (active),-90.4% (active),-98.6% (active),-78.7% (active),-69.2% (active),-73% (active),-89.6% (active),-76.9% (active)
CCOc1ccccc1-c1cc(-c2cccs2)c(C#N)c(=O)[nH]1,86.1%,90.9%,83.9%,81.5%,93.8%,64.7%,75.5%,91.2%,92.1%,114%
CCN(CC)c1ccc2nc3c4ccccc4c(=NC(=O)c4ccccc4-c4c5ccc(N(CC)CC)cc5[o+]c5cc(N(CC)CC)ccc45)cc-3oc2c1,10.9%,76.5%,11.6%,17.4%,-54.1% (active),1.45% (active),-5.73% (active),14.5%,-28.3% (active),-80.1% (active)
CN(C)CC1C(=O)O[C@H]2[C@H]1CC/C(COC(=O)c1cc3ccccc3[nH]1)=C\CC[C@@]1(C)O[C@@H]21 (stereo not given in full),18.5%,23.8%,86.7%,43.4%,17.6%,-63.8% (active),-91.2% (active),11.5%,-81.6% (active),-63.9% (active)
Cc1cc(NCc2cc(Nc3ccnc4cc(Cl)ccc34)ccc2F)nc(Cl)n1,32.8%,52.4%,71.9%,54.5%,48.4%,31.9%,36.2%,56.7%,50.7%,44.2%
CCN(CC)c1nc(SCC(=O)Nc2nc3ccc(C)cc3s2)nc(-c2ccccc2)c1C#N,103%,86.2%,88.8%,91.9%,99.4%,55.4%,82.5%,79.4%,93.8%,102%
N#C/C(=C\c1ccc(Br)cc1)n1nnc2cc(F)c(F)cc21,28.5%,37.3%,58.6%,25.9%,30.5%,-9.69% (active),19.9%,41.5%,23.2%,25.7%
CN1C(=O)N(C)C2C1NN=c1s/c(=C\c3ccccc3)c(=O)n12 (stereo not given),64.1%,80.2%,59%,46.9%,17.5%,73.9%,12.5%,39.9%,30.5%,11.9%
C=CCNc1nc(NN2C(=O)c3cccc4cccc(c34)C2=O)nc(-n2cnc3ccccc32)n1,76.9%,51.8%,94.1%,60.4%,94.6%,16.5%,76.6%,86.4%,89.2%,103%
COc1ccc(-c2nc(SCCC(C)C)nc(N/N=C\c3cccc(Cl)c3)c2C#N)cc1,82.6%,90%,55.8%,49.7%,15.2%,62.5%,71.3%,59.7%,43.2%,81.9%
COc1ccc(-c2nc3c(N)c(CO)c(C)nc3o2)cc1,86.6%,41.2%,92.5%,90.3%,108%,116%,91.6%,92.4%,95.5%,109%
Cc1ccc(C(=O)C2=C(O)C(=O)N(Cc3cccnc3)C2c2ccccc2F)o1 (stereo not given),97.9%,96.5%,108%,91.6%,107%,83.9%,106%,87.3%,86.2%,108%
Cn1cc2c(c1)-c1nc(Nc3ccccc3)ncc1CC2,38.3%,51.7%,52.9%,69.2%,42.5%,70.6%,84.9%,72%,87.2%,76.7%
